These results are taken from PubChem BioAssay AID651642 (Sanford-Burnham Center for Chemical Genomics, 2012).

The structures appear in SMILES notation. Values without a mark were called inactive. Calls of active or inactive are those of the source.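 How the source made its calls: active means average half-effect concentration of 10 µM or less in every one of the four cell panels; inactive means the rest.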

The subject of this assay is HL-1. Description: protection of cardiomyocytes from stress damage, SAR follow-up, cell-based, panel, H9c2 and HL-1, H2O2, 2-deoxyglucose, ATP luminescence (AID 651642).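 On activity: plate controls were H2O2 plus DMSO for no effect and cells kept without H2O2 for full effect.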 The note with it: H9c2/HL-1 cardiomyocyte H2O2 oxidative damage, mean of runs; activity: with H2O2, at 0.154 µM; outcome: with H2O2.
Take `COc1cc(-c2cc(C(=O)Nc3cccc(-c4nn[nH]n4)c3)c3ccccc3n2)cc(OC)c1OC`: the activity is -2.86%. Still for that read-out and setting: under `COc1ccc2nc(-c3cc(OC)c(OC)c(OC)c3)cc(C(=O)NCC(=O)Nc3ccc(C(C)=O)cc3)c2c1` stands -1.7% (active); under `CCOC(=O)c1cccc(NC(=O)CNC(=O)c2cc(-c3cc(OC)c(OC)c(OC)c3)nc3ccc(OC)cc23)c1`, -3.33% (active).

In the case of `COc1cc(-c2cc(C(=O)Nc3cccc(C(C)=O)c3)c3cc(F)ccc3n2)cc(OC)c1OC`, the activity was -2.5% (active). As to `COc1cc(-c2cc(C(=O)Nc3cccc(C(C)=O)c3)c3ccccc3n2)cc(OC)c1OC`, the activity is -1.02% (active). Still for that read-out and setting: under `CCOC(=O)c1cccc(NC(=O)c2cc(-c3cc(OC)c(OC)c(OC)c3)nc3ccc(F)cc23)c1` stands 5.11% (active); under `COc1ccc2c(c1OC)C(=O)N1c3ccccc3C(=O)N(Cc3ccccn3)C21` (configuration not stated), 1.21%; under `CCOC(=O)c1cccc(NC(=O)c2cc(-c3cc(OC)c(OC)c(OC)c3)nc3ccc(Br)cc23)c1`, 0.456%. Same read-out and setting: under `COc1ccccc1CN1C(=O)c2ccccc2N2C(=O)c3c(ccc(OC)c3OC)C12` (configuration not stated) stands 1.25%. Same read-out and setting: to `CCOC(=O)c1cccc(NC(=O)c2cc(-c3cc(OC)c(OC)c(OC)c3)nc3cc(Cl)ccc23)c1` belongs 1.44%.

Regarding `CCNC(=O)c1cccc(NC(=O)c2cc(-c3cc(OC)c(OC)c(OC)c3)nc3ccccc23)c1`, the activity was -0.0361% (active). On the same count and under the same terms, to `COc1ccc2c(c1OC)C(=O)N1c3ccccc3C(=O)N(Cc3ccc(F)cc3)C21` (configuration not stated) belongs -2.95%. As for `CCOC(=O)c1ccc(NC(=O)c2cc(-c3cc(OC)c(OC)c(OC)c3)nc3ccccc23)cc1`, the activity is 0.646%. In the case of `COc1cccc(CNC(=O)CNC(=O)c2cc(-c3cc(OC)c(OC)c(OC)c3)nc3ccccc23)c1`, the activity is -2.04%.

Take `COc1cc(-c2cc(C(=O)NCC(=O)Nc3ccc(C(C)=O)cc3)c3cc(C)ccc3n2)cc(OC)c1OC`: the activity was 4.62% (active). The same measure, in the same setting: to `COc1cc(-c2cc(C(=O)NCC(=O)Nc3cccc(C(C)=O)c3)c3cc(F)ccc3n2)cc(OC)c1OC` belongs -0.68% (active); to `COc1ccc2c(c1OC)C(=O)N1c3ccccc3C(=O)N(Cc3ccc(C)cc3C)C21` (configuration not stated), -0.945%.

In the case of `CCOC(=O)c1cccc(NC(=O)CNC(=O)c2cc(-c3cc(OC)c(OC)c(OC)c3)nc3ccccc23)c1`, the activity is -0.899%. Same read-out and setting: to `COc1cc(-c2cc(C(=O)Nc3cccc(C#N)c3)c3ccccc3n2)cc(OC)c1OC` belongs 0.75%; to `COc1ccc2c(c1OC)C(=O)N1c3ccccc3C(=O)N(Cc3c(Cl)cccc3Cl)C21` (configuration not stated), 2.81%; to `COc1cc(-c2cc(C(=O)Nc3cccc(C(=O)N4CCOCC4)c3)c3ccccc3n2)cc(OC)c1OC`, -0.415%. Turning to `COc1ccc2nc(-c3cc(OC)c(OC)c(OC)c3)cc(C(=O)Nc3cccc(C(C)=O)c3)c2c1`, the outcome was “inactive”. Turning to `COc1cc(-c2cc(C(=O)Nc3cccc(C(=O)NC4CC4)c3)c3ccccc3n2)cc(OC)c1OC`, the activity was -0.15% (active). On the same count and under the same terms, under `COc1ccc2c(c1OC)C(=O)N1c3ccccc3C(=O)N(Cc3ccccc3C)C21` (configuration not stated) stands -0.339%; under `COc1ccc2nc(-c3cc(OC)c(OC)c(OC)c3)cc(C(=O)NCC(=O)Nc3cccc(C(C)=O)c3)c2c1`, -0.983% (active). Same read-out and setting: under `COC(=O)CNC(=O)c1cc(-c2cc(OC)c(OC)c(OC)c2)nc2ccccc12` stands -2.8%. The same measure, in the same setting: under `COc1cc(-c2cc(C(=O)Nc3cccc(C(N)=O)c3)c3ccccc3n2)cc(OC)c1OC` stands -0.415% (active). `COc1cc(-c2cc(C(=O)Nc3cccc(C(=O)Nc4ccccc4)c3)c3ccccc3n2)cc(OC)c1OC`: the activity was -3.29%. For `COc1ccc2c(c1OC)C(=O)N1c3ccccc3C(=O)N(Cc3ccc(C)cc3)C21` (configuration not stated), the activity was 9.89%. Regarding `COc1ccc2c(c1OC)C(=O)N1c3ccccc3C(=O)N(Cc3cccc(Br)c3)C21` (configuration not stated), the activity is 0.759%.

In the case of `COc1cc(-c2cc(C(=O)Nc3cccc(C(C)=O)c3)c3cccc(Cl)c3n2)cc(OC)c1OC`, the activity is -3.22%.

On to `CCOC(=O)c1cccc(NC(=O)CNC(=O)c2cc(-c3cc(OC)c(OC)c(OC)c3)nc3ccc(C)cc23)c1`, for which the activity is -1.48% (active).
